Compound activity deposited in PubChem BioAssay by National Center for Advancing Translational Sciences (NCATS).
Tb PYK inh: inhibitors of Trypanosoma brucei pyruvate kinase | Q57TT1 | TbPYK enzyme, Kinase-Glo Plus ATP luminescence, 45 min | Potency, µM (top dose mostly 76.8 µM), for inactives: at the highest dose activity, negative = inhibition, usual class: inhibitors | 410,000 compounds, 0.12% hits | AID 624173; also: nearly all actives have a fitted effect of over 50% in size
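TbPYK + substrate in 50 mM TEA pH 7.2, 100 mM KCl, 10 mM MgCl2, 0.05% BSA, 0.01% Tween-20; cpd pinned; ADP 130 uM final; 45 min RT; Kinase-Glo Plus 10 min; luminescence endpoint.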
AMA1-RON2 inh: inhibitors of Plasmodium falciparum AMA1-RON2 interaction; 360,000 compounds, 0.2% hits; AlphaScreen AMA1-biotinylated RON2 peptide binding; Potency, µM (titrated, usually from 58.2 µM), for the others: at the highest dose activity change, negative = inhibition, actives largely listed as inhibitors;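 also: 0% = vehicle wells and -100% = peptide control; nearly all actives have a fitted effect of over 45% in size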
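AMA1 (3D7) with his tag at 25 nM final met compounds first, then biotinylated RON2 peptide at 25 nM; detection used donor plus acceptor beads, 10 µg/mL apiece, read by AlphaScreen after 30 min at room temperature.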
RE007 growth inh: less growth of the S. pombe RE007 Vpr strain; S. pombe RE007 Vpr strain, BacTiter-Glo ATP luminescence, 24 h; Potency, µM (titrated, usually from 92.2 µM), inactives show at the top dose activity change, negative = less growth, usual class: inhibitors; 360,000 compounds, 0.21% hits; active = well fitted falling curve with a large enough effect; inconclusive = small, poorly fitted or top-dose-only effect; inactive = no such curve, though single readings can be large or run the other way; also: nearly all actives have a fitted effect of over 50% in size
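Fission yeast strain RE007, carrying one chromosomally integrated HIV-1 vpr copy, was seeded at OD 0.01 in PMG+AL medium with 23 nL pinned compound. After 24 h at 30 °C and 99% humidity, viability was read by BacTiter-Glo luminescence.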
LmPK inh: blocks Leishmania mexicana pyruvate kinase activity | Q27686 | purified LmPK, Kinase-Glo ATP luminescence, 1 h | Potency, µM (top dose mostly 57.5 µM), without a hit: top-dose activity change, negative = inhibition, hits mostly inhibitors | 290,000 compounds, 0.37% hits | AID 1721
Target sequence (Q27686 whole entry, looked up): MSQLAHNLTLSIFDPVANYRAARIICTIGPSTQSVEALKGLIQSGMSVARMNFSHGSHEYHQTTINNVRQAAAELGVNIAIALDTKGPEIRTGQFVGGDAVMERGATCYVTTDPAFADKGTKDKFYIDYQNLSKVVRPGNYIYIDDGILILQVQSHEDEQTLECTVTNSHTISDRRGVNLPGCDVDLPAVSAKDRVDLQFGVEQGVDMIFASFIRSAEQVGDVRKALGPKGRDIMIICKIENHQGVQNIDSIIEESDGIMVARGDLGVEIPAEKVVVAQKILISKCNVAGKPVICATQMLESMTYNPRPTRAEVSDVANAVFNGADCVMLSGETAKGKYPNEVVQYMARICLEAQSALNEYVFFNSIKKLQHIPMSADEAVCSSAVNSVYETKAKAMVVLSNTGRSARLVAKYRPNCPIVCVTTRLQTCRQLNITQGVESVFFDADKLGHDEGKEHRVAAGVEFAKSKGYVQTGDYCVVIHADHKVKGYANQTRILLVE
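Kinase-Glo luminescence read after 1 h RT reaction of 0.1 nM LmPK with 0.5 mM PEP and 0.1 mM ADP. Activity scaled between uninhibited and enzyme-free controls.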
Starred values were filed as active, the others as inactive; ? = inconclusive; nt = no result given; [ ] = another dose, or the depositor's remark. Sampled rows, rich in hits. Any-hit rate of the full collection: about 0.68%. Unless noted, calls follow the shape of the dose curve; as a rule, active = well fitted curve in the direction sought with a large enough effect; inconclusive = small, poorly fitted or top-dose-only effect, or another doubt; inactive = no such curve, though single readings can be large; an effect the other way counts as inactive or inconclusive. Unless noted, % is scaled to controls: 0 for no effect and ±100 for the full control effect; potency is read from the fitted curve at half-maximal effect.

SMILES	Tb PYK inh	AMA1-RON2 inh	RE007 growth inh	LmPK inh
C[n+]1c(-c2ccccc2)cc2c(=Cc3ccccc3)c3ccccc3n21	-9%	16µM*	?	nt
CCN(c1ccc(C(O)(C(=O)OC)C(F)(F)F)cc1)S(=O)(=O)c1ccc(C)cc1 (stereo not given)	-3%	33%	-2%	11%
S=c1[nH]nc(Cc2ccccc2)n1-c1cccc2ccccc12	3.5µM*	105%	13%	10µM*
CCc1ccc(C(=O)c2cn(CC(=O)Nc3ccc4c(c3)OCO4)c3ccc(F)cc3c2=O)cc1	-4%	nt	nt	nt
O=C(O)CSc1nnc2c(n1)[nH]c1ccccc12	6%	10%	36%	28µM*
Cc1ccc(/C(N)=N/OC(=O)c2cccc(F)c2)cc1	-3%	37%	-14%	0%
COc1ccc(N=Nc2cc(C)c(O)c(CN3CCCCC3)c2)cc1	3%	20µM*	-12%	-4%
CCN(CC)c1ccc(/C=C2\C(=O)c3ccc(C(=O)O)cc3C2=O)cc1	25µM*	-12%[11.6 µM]	-20%	-21%
CCOC(=O)C1=C(COC(=O)/C=C/c2ccc(O)c(OC)c2)NC(=O)NC1C (stereo not given)	1%	-10%	13%	nt
CCCCN(CC)CCNC(=O)c1cc2c(=O)[nH]c3ccccc3c2n1C	1%	-1%	-9%	7%
Cc1[nH]n(-c2ccccc2)c(=O)c1C(c1cc(Cl)ccc1O)c1c(C)[nH]n(-c2ccccc2)c1=O	0%	nt	nt	nt
Cc1nc2nc(-c3ccccc3)cn2nc1C	-23%	42%	-9%	13µM*
COc1ccc(C(C)(O)c2nc(-c3cccc(C(F)(F)F)c3)cs2)cc1 (stereo not given)	-15%	15%	35µM*	nt
COc1ccc(CCNC(=O)C2CC(=O)N(c3ccc(Br)cc3)C2)cc1OC (stereo not given)	5%	11%	-4%	-1%
CCc1ccc(NS(=O)(=O)c2ccc3[nH]cc(C(=O)NCC4CCCO4)c(=O)c3c2)cc1 (stereo not given)	-2%	-14%	-9%	5%
O=C1c2c(O)ccc(O)c2C(=O)c2c(NCCNCCO)ccc(NCCNCCO)c21	?	10µM*	?	nt
O=C(CCCSc1ccc(Cl)cc1)Nc1ccccc1O	7%	-5%	35µM*	-8%
COc1cccc(C(=O)NC(=S)Nc2ccc(N3CCCC3)cc2)c1	-14%	25µM*	-13%	4%
CCOc1ccccc1NC(=O)Cn1ncc2c([nH]c3ccccc32)c1=O	-5%	nt	nt	nt
Cc1cc(O)c(Sc2ncn[nH]2)cc1NS(=O)(=O)c1ccc(Cl)cc1	11%	62%[11.6 µM]	2%	nt
CC(=NCc1ccco1)c1c(C)[nH]n(-c2nc3ccccc3s2)c1=O	-5%	1%	?	-3%
COc1ccccc1NC(=O)CN1CCN(CC(=O)Nc2ccccc2F)CC1	2%	8%	5%	nt
CC(C)(C)N1C(=O)c2ccccc2NC(=O)N1Cc1ccccc1	-4%	-10%	2%	3%
Cc1cccc(-n2c(-c3csc(C)c3)n[nH]c2=S)c1	?	29%	5%	4.5µM*
Cc1ccccc1NC(=O)c1ccc(F)c(S(=O)(=O)N2CCc3ccccc3C2)c1	-6%	nt	nt	nt
SMILES	Tb PYK inh	AMA1-RON2 inh	RE007 growth inh	LmPK inh
Cc1[nH]n(-c2ccccc2)c(=O)c1C(C[N+](=O)[O-])c1ccc(F)cc1 (stereo not given)	0%	2%	?	6%
O=c1[nH]nc(SCc2nnc(-c3ccc([N+](=O)[O-])cc3)o2)n1C1CCCCC1	0%	3.2µM*	-9%	1%
CCOc1ccc(-c2nonc2NC(=O)c2ccco2)cc1	-3%	-6%	7%	-1%
Fc1cccc(Cc2c(-c3ccco3)nc3ccc(Br)cn23)c1	25µM*	-19%	-10%	nt
N/C(=N\OC(=O)c1ccc(Cl)cc1Cl)c1ccccc1	?	54%	-23%	11µM*
Cc1cccc(C(=O)NCC(=O)NCC(c2cccs2)N2CCOCC2)c1 (stereo not given)	1%	22%	-19%	nt
Cc1cc(N=Nc2ccc(C)c(N=Nc3cc(C)c(N)cc3N)c2)c(N)cc1N	-4%	22µM*	-15%	20µM*
COc1ccc(CNc2nc3ccccc3n2C)c(OC)c1	-17%	-8%	-16%	18µM*
c1ccc(-c2nc3ccccc3[nH]2)nc1	-11%	27%	-6%	?
O=[N+]([O-])c1ccccc1Nc1ccccc1	0%	10µM*	-3%	5%
Cc1ccsc1-c1n[nH]c(=S)n1CC(C)C	?	43%	13%	14µM*
